Data: PubChem BioAssay (NCATS)
Records with an inconclusive call do not appear. A call without a number means that no potency is given here. Activity calls are given as the source filed them. Unless noted, calls come from the whole dose curve; as a rule, active = well fitted curve in the direction sought with a large enough effect; inconclusive = small, poorly fitted or top-dose-only effect, or another doubt; inactive = no such curve, though single readings can be large; an effect the other way counts as inactive or inconclusive.

Legend:
[1] = NS1 protein of Zika virus - qHTS assay to identify small molecule inhibitors in human HEK 293 cells (AID 1347053); note: nearly all actives have a fitted effect of over 55% in size; note: potency is the fitted concentration of half-maximal effect
How it was run: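 Readout was TR-FRET using paired anti-NS1 antibodies after 24 h infection of HEK 293 cells with ZIKV MR766 (MOI = 0.5). Compound preceded virus by 1 h; reduced signal reflects lower NS1 expression.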

[2] = qHTS of pediatric cancer cell lines to identify multiple opportunities for drug repurposing: Primary screen for TC32 cells (AID 1347089); note: nearly all actives have a fitted effect of over 60% in size; note: potency is the fitted concentration of half-maximal effect
How it was run: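 Luminescent ATP read-out (CellTiter-Glo) of metabolically active TC32 cells after 48 h exposure. Concentration-response curves came from 11-point (MIPE, 0.78 nM–46 µM) or 8-point (NPC, 0.59 nM–46 µM) primary titrations; follow-up used 11 points.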

[3] = qHTS of pediatric cancer cell lines to identify multiple opportunities for drug repurposing: Primary screen for DAOY cells (AID 1347090); note: nearly all actives have a fitted effect of over 55% in size; note: potency is the fitted concentration of half-maximal effect
How it was run: (§1)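 Eight- or eleven-point concentration series, 48 h treatment at 37 degrees C in growth media; readout CellTiter-Glo luminescence. Potency and efficacy were taken from the concentration-response curves.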

[4] = qHTS of pediatric cancer cell lines to identify multiple opportunities for drug repurposing: Primary screen for SJ-GBM2 cells (AID 1347091); note: potency is the fitted concentration of half-maximal effect
How it was run: as §1

[5] = qHTS of pediatric cancer cell lines to identify multiple opportunities for drug repurposing: Primary screen for A673 cells (AID 1347092); note: nearly all actives have a fitted effect of over 45% in size; note: potency is the fitted concentration of half-maximal effect
How it was run: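 Cell viability of A673 measured by CellTiter-Glo ATP luminescence after 48 hours compound exposure. Dilution series spanned 0.78 nM to 46 µM (MIPE, 11-point) or 0.59 nM to 46 µM (NPC, 8-point); bortezomib 2.3 uM positive control.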

[6] = qHTS of pediatric cancer cell lines to identify multiple opportunities for drug repurposing: Primary screen for SK-N-MC cells (AID 1347093); note: potency is the fitted concentration of half-maximal effect
How it was run: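 Metabolically active cells were quantified by ATP-dependent luminescence (CellTiter-Glo, 15 min at room temperature) following 48 h treatment. Cells had been plated at 500-1,000 per well and settled for 5 h beforehand.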

[7] = qHTS of pediatric cancer cell lines to identify multiple opportunities for drug repurposing: Primary screen for BT-37 cells (AID 1347094); note: potency is the fitted concentration of half-maximal effect
How it was run: (§2)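 Following a 5-hour attachment period, cells at 500-1,000/well received compounds and were cultured for 48 hours. CellTiter-Glo was added and luminescence read to estimate viable, metabolically active cells.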

[8] = qHTS of pediatric cancer cell lines to identify multiple opportunities for drug repurposing: Primary screen for NB-EBc1 cells (AID 1347095); note: potency is the fitted concentration of half-maximal effect
How it was run: as §2

[9] = qHTS of pediatric cancer cell lines to identify multiple opportunities for drug repurposing: Primary screen for U-2 OS cells (AID 1347096); note: nearly all actives have a fitted effect of over 50% in size
How it was run: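 Cells (500-1,000/well) in growth media were settled 5 h at 37 degrees C, then given compounds for 48 h. Viability was read as CellTiter-Glo luminescence. Primary runs used MIPE at 11 points (0.78 nM-46 µM) and NPC at 8 points (0.59 nM-46 µM); follow-ups used 11 points.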

[10] = qHTS of pediatric cancer cell lines to identify multiple opportunities for drug repurposing: Primary screen for SK-N-SH cells (AID 1347098);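 note: DMSO served as neutral control and bortezomib at 2.3 µM as positive control; nearly all actives have a fitted effect of over 65% in size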
How it was run: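 Cells (500-1,000/well) rested 5 h, then received compounds for 48 h; metabolically active cells were measured by CellTiter-Glo luminescence. Final concentrations spanned up to 46 µM (MIPE, 11-point) or 0.59 nM-46 µM (NPC, 8-point) in primary screens, 11-point in follow-ups.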

[11] = qHTS of pediatric cancer cell lines to identify multiple opportunities for drug repurposing: Primary screen for Saos-2 cells (AID 1347097); note: nearly all actives have a fitted effect of over 40% in size; note: potency is the fitted concentration of half-maximal effect
How it was run: as §2

[12] = qHTS of pediatric cancer cell lines to identify multiple opportunities for drug repurposing: Primary screen for NB1643 cells (AID 1347099); note: nearly all actives have a fitted effect of over 50% in size; note: potency is the fitted concentration of half-maximal effect
How it was run: as §2

[13] = biological target: Atrial natriuretic peptide receptor 1 (Homo sapiens) (UniProt P16066); assay: Natriuretic polypeptide receptor (hNpr1) antagonism - Pilot screen (AID 1347049; calls by dose curve;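 note: HEK293 cells with hNpr1 and GloSensor cGMP luciferase stimulated by 0.1 nM hNppA; agonist-evoked cGMP luminescence read 20 min after hNppA addition; series mostly up to about 58 µM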)
Sequence of Atrial natriuretic peptide receptor 1 (Homo sapiens) (P16066 whole entry, looked up): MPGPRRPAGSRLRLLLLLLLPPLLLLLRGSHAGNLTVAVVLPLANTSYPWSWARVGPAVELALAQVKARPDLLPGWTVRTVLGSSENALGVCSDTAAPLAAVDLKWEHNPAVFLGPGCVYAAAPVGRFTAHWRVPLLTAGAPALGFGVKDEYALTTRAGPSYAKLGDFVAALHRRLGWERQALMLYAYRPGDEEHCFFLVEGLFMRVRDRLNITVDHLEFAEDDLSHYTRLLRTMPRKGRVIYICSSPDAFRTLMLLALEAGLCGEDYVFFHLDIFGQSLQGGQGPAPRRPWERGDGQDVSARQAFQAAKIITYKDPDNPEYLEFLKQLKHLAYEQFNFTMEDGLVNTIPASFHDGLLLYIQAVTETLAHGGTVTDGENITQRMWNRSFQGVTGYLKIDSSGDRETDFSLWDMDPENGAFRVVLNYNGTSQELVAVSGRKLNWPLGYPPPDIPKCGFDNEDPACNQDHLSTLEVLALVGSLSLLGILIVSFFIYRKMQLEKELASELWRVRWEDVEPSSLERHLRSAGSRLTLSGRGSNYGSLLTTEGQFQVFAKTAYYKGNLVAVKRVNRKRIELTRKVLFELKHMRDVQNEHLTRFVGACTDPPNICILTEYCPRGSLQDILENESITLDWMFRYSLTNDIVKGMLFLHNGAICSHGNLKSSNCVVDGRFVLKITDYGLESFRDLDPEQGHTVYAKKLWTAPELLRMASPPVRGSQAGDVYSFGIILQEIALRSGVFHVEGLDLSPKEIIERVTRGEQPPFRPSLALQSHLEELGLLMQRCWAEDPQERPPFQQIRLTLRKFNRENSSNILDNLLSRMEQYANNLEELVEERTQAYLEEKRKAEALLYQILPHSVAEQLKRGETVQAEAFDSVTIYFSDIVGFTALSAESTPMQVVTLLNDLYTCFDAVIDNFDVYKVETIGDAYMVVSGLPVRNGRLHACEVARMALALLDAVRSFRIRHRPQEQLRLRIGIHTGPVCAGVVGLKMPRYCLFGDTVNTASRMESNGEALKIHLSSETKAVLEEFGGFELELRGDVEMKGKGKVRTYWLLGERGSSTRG
How it was run: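 Cells expressing receptor plus cGMP biosensor are seeded and incubated overnight at 37C, then loaded with GloSensor reagent (2% final) at room temperature for 2 h. Library compounds go on for 30 min. A pre-read precedes agonist (hNppA, 0.1 nM final) and a 20-min readout.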

[14] = biological target: Atrial natriuretic peptide receptor 2 (Homo sapiens) (UniProt P20594); assay: Natriuretic polypeptide receptor (hNpr2) antagonism - Pilot subtype selectivity assay (AID 1347050; calls by dose curve)
Sequence of Atrial natriuretic peptide receptor 2 (Homo sapiens) (P20594 whole entry, looked up): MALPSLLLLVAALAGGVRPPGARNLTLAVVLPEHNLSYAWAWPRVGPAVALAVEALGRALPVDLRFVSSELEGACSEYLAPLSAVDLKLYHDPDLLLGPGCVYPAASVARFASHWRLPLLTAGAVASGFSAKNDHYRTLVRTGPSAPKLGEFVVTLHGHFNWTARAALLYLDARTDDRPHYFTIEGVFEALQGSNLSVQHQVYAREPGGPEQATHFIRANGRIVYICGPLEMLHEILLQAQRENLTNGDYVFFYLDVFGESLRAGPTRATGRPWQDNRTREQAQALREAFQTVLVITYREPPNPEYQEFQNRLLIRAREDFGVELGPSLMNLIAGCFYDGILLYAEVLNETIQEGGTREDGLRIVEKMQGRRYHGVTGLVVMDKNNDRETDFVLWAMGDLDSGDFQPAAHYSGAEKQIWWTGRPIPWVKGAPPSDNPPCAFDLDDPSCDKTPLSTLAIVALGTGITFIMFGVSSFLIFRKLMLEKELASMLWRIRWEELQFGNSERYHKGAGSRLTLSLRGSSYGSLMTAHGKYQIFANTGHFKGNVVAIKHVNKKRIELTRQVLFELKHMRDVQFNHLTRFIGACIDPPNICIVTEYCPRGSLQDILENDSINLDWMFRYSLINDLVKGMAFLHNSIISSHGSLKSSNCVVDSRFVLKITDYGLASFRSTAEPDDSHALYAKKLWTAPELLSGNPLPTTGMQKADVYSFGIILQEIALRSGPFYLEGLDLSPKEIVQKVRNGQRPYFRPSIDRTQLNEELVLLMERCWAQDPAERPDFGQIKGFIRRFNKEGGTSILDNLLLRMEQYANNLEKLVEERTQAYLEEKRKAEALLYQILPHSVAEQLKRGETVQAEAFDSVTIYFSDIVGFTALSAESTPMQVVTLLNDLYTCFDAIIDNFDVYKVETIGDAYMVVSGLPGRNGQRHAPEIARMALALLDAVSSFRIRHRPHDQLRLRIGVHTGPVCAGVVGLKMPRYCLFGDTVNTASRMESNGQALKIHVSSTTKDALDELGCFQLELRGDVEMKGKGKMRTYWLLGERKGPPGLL
How it was run: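 Read-out: GloSensor luminescence (CCD imager), baseline vs post-stimulation. HEK293 cells expressing hNpr2; compounds pre-incubated 30-50 min at ambient temperature; hNppC 1 nM final, 20 min.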

[15] = biological target: T1, Tyrosine-protein phosphatase non-receptor type substrate 1 (Homo sapiens) + Leukocyte surface antigen CD47 (Homo sapiens) (UniProt P78324+Q08722); assay: CD47-SIRPalpha protein protein interaction - LANCE assay qHTS validation (AID 1347057; active = well fitted curve in the direction sought with a large enough effect in the signal ratio, with a control signal flat, not every such curve was filed as active; the % refers to the signal ratio; note: series mostly up to about 38 µM)
T1 sequence (P78324 whole entry, looked up, the tested form may be a part): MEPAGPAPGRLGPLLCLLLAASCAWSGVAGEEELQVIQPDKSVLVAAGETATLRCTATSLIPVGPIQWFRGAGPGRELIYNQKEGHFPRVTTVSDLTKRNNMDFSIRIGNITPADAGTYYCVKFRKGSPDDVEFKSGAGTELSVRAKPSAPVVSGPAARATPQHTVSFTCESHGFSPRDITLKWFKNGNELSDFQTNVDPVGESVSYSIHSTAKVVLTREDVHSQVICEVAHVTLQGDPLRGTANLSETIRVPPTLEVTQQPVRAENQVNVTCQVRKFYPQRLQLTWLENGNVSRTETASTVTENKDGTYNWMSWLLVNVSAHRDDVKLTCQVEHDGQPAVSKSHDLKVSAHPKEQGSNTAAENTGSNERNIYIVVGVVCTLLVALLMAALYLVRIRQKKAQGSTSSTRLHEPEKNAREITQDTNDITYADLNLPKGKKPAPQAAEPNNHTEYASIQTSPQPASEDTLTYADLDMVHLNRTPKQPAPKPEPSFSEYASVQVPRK
T1 sequence (Q08722 whole entry, looked up, the tested form may be a part): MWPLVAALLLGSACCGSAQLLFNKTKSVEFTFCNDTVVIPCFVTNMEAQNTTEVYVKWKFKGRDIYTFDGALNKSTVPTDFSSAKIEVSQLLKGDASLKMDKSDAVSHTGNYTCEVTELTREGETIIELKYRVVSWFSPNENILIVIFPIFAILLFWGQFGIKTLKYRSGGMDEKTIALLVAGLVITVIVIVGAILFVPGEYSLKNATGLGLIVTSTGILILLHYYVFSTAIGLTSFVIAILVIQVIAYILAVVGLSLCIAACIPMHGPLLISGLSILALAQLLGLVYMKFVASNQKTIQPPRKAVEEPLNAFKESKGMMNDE
How it was run: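 Inhibition of soluble CD47/SIRPalpha ectodomain association by titrated compounds, measured as 665/615 nm time-resolved FRET ratio after sequential 30 min room-temperature incubations.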

[16] = biological target: T1, Tyrosine-protein phosphatase non-receptor type substrate 1 (Homo sapiens) + Leukocyte surface antigen CD47 (Homo sapiens); assay: CD47-SIRPalpha protein protein interaction - HTRF assay qHTS validation (AID 1347058; active = well fitted curve in the direction sought with a large enough effect in the signal ratio, not every such curve was filed as active; the % refers to the signal ratio; note: series mostly up to about 38 µM)
How it was run: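 Soluble extracellular domains (6His-CD47, Avi-tag-biotinylated SIRPalpha) in PBS pH 7.4 with 0.05% IGEPAL CA-630. Compounds were preincubated 30 min at RT with CD47 and anti-His-Eu, then SIRPalpha and SAV-XL665 were added. TR-FRET 665/615 ratio.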

[17] = biological target: T1, Tyrosine-protein phosphatase non-receptor type substrate 1 (Homo sapiens) + Leukocyte surface antigen CD47 (Homo sapiens); assay: CD47-SIRPalpha protein protein interaction - Alpha assay qHTS validation (AID 1347059);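 note: bead proximity luminescence from CD47 binding SIRPalpha after compound preincubation with SIRPalpha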
How it was run: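 In PBS (pH 7.4) with 0.05% IGEPAL CA-630, compound is preincubated with biotin-Avi-SIRPalpha ectodomain before His-CD47 ectodomain and affinity beads are added. Light-protected room-temperature incubations; AlphaScreen readout.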

[18] = biological target: Parathyroid hormone/parathyroid hormone-related peptide receptor (Homo sapiens) (UniProt Q03431); assay: qHTS for PTHR1 Agonists: Optimization Screen against the NCGC LOPAC library (AID 1347079);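 note: GloSensor cAMP luminescence in HEK-293 GP2 cells expressing human PTHR1 with IBMX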
Sequence of Parathyroid hormone/parathyroid hormone-related peptide receptor (Homo sapiens) (Q03431 whole entry, looked up): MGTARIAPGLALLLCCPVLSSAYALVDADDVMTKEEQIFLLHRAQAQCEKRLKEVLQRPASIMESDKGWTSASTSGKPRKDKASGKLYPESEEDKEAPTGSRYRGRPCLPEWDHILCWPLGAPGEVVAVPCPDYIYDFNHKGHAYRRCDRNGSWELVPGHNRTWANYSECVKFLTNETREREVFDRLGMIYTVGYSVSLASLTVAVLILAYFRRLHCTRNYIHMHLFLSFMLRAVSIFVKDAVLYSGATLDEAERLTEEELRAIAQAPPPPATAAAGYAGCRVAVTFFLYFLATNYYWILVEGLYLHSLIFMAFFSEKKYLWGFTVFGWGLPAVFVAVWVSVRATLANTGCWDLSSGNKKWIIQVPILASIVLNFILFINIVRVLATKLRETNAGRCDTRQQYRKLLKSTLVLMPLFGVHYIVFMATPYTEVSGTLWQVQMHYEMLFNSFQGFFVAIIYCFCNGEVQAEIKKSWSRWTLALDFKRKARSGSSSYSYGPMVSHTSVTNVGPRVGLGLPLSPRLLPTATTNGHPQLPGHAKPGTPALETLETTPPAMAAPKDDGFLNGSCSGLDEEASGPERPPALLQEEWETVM
How it was run: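 HEK-293 GP2 cells, PTHR1 + GloSensor cAMP; 3000 cells/well, o/n. Luciferin + IBMX 0.5mM each (stock), 1 hr 37C. Cpd titration, 1 hr 37C. Lum after 15 min RT. Ctrl M-PTH(1-15) top 10uM.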

[19] = Natriuretic polypeptide receptor (hNpr1) antagonism - Pilot counterscreen GloSensor control cell line (AID 1347045; calls by dose curve; note: series mostly up to about 38 µM)
How it was run: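 Cells were first seeded and incubated overnight at 37C, then loaded with 2% GloSensor substrate for 2 h. Compounds were added for 30 min at room temperature, followed by a baseline read, 50 uM SNP and a final read after 20 min.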

| Compound | Potency [1] | Potency [2] | Potency [3] | Potency [4] | Potency [5] | Potency [6] | Potency [7] | Potency [8] | Potency [9] | Potency [10] | Potency [11] | Potency [12] | outcome [13] | Potency [14] | outcome [15] | outcome [16] | outcome [17] | outcome [18] | outcome [19] |
| --- | --- | --- | --- | --- | --- | --- | --- | --- | --- | --- | --- | --- | --- | --- | --- | --- | --- | --- | --- |
| CC(C)OC(=O)C1=CN(C(=O)c2ccc(F)c(F)c2)CC(C)(C)c2c1[nH]c1ccccc21 | inactive | inactive | inactive | inactive | inactive | 26.4 µM (active) | inactive | inactive | inactive | inactive | – | – | – | – | – | – | – | – | – |
| CCCc1nc2c(C)cc(-c3nc4ccccc4n3C)cc2n1Cc1ccc(-c2ccccc2C(=O)O)cc1 | inactive | inactive | inactive | inactive | inactive | 16.6 µM (active) | inactive | inactive | inactive | inactive | inactive | – | – | – | – | – | – | – | – |
| CC(C)(C)OC(=O)CN(Cc1ccc(Cl)cc1)Cc1ccc([N+](=O)[O-])s1 | inactive | inactive | inactive | – | inactive | 20.9 µM (active) | inactive | – | inactive | – | – | – | – | – | – | – | – | – | – |
| O=C1[C@H](Cc2ccc(O)cc2)N2C(=O)CCN(C(=O)NCc3ccccc3)[C@H]2CN1Cc1cccc2ccccc12 | 9.35 µM (active) | 11.7 µM (active) | 14.8 µM (active) | 10.5 µM (active) | 11.8 µM (active) | 1.18 µM (active) | 4.85 µM (active) | 14.8 µM (active) | inactive | – | – | 2.96 µM (active) | – | – | – | – | – | – | – |
| NC(=O)c1ccc(-c2nc(-c3ccc4c(c3)OCCO4)c(-c3ccccn3)[nH]2)cc1 | inactive | inactive | inactive | – | – | inactive | – | – | inactive | – | inactive | – | – | – | – | – | – | – | – |
| CC(C)(Sc1ccc(CCN(CCCCC2CCCCC2)C(=O)NC2CCCCC2)cc1)C(=O)O | – | inactive | – | – | 18.7 µM (active) | 23.5 µM (active) | 21.7 µM (active) | 20.9 µM (active) | inactive | – | 23.5 µM (active) | 14.8 µM (active) | inactive | inactive | inactive | inactive | inactive | inactive | – |
| CCc1cncnc1N1CCN(Cc2nc3ccc(C(F)(F)F)cc3[nH]2)CC1 | inactive | inactive | 18.7 µM (active) | inactive | 29.6 µM (active) | 23.5 µM (active) | – | – | inactive | – | – | – | – | – | inactive | inactive | inactive | – | – |
| COc1ccccc1-c1cccc(-c2c(O)c3cc(C#N)c(Cl)cc3[nH]c2=O)c1 | inactive | inactive | inactive | – | inactive | 34 µM (active) | – | 7.62 µM (active) | inactive | – | – | inactive | – | – | – | – | – | – | – |
| NS(=O)(=O)c1cc2c(cc1Cl)NC=NS2(=O)=O | inactive | inactive | inactive | – | inactive | inactive | inactive | inactive | inactive | inactive | inactive | – | inactive | inactive | inactive | inactive | inactive | inactive | – |
| Cc1c(C)c2c(c(C)c1O)CCC(C)(COc1ccc(CC3SC(=O)NC3=O)cc1)O2 (centres undefined) | inactive | inactive | inactive | – | inactive | – | inactive | inactive | inactive | inactive | inactive | inactive | – | – | – | – | – | – | – |
| NC(N)=NC(=O)c1nc(Cl)c(N)nc1N | inactive | inactive | – | inactive | – | – | inactive | inactive | inactive | – | inactive | – | inactive | inactive | inactive | – | inactive | inactive | inactive |
| NC[C@H](O)c1ccc(O)c(O)c1 | inactive | inactive | inactive | – | – | – | inactive | inactive | inactive | inactive | inactive | – | inactive | inactive | inactive | – | inactive | inactive | inactive |
